Experimental data from PubChem BioAssay (NCATS).
“And” between values parts separate entries of the source, which are not always exact repeats. Equal values may be shown once. Records with an inconclusive call do not appear. The source made the active and inactive calls. Calls come from the whole dose curve; as a rule, active = well fitted curve in the direction sought with a large enough effect; inconclusive = small, poorly fitted or top-dose-only effect, or another doubt; inactive = no such curve, though single readings can be large; an effect the other way counts as inactive or inconclusive.

Experiments:
CRL-7250 [1] = assay: Cytotoxic Profiling of Annotated Libraries Using Quantitative High-Throughput Screening (AID 1296008); settings: Five cell lines viability, CellTiter-Glo ATP luminescence, 48-72 h; max response: active compounds read low; note: nearly all actives have a fitted effect of over 60% in size; for max response: % is set by controls: 0 for no effect and ±100 for the full control effect
Outline: (§1)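 Cytotoxicity was measured as CellTiter-Glo ATP luminescence, read after 10 min at room temperature. Compound treatment of the cells lasted 48 or 72 hr at 37 degrees Celsius in a qHTS format.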

HEK293 = assay: as above; settings: Five cell lines viability, CellTiter-Glo ATP luminescence, 48-72 h; max response: active compounds read low
Outline: as §1

HaCat [2] = assay: as above; settings: Five cell lines viability, CellTiter-Glo ATP luminescence, 48-72 h; max response: active compounds read low
Outline: as §1

KB-3-1 = assay: as above; settings: Five cell lines viability, CellTiter-Glo ATP luminescence, 48-72 h; max response: active compounds read low
Outline: as §1

NIH3T3 [3] = assay: as above; settings: Five cell lines viability, CellTiter-Glo ATP luminescence, 48-72 h; max response: active compounds read low
Outline: as §1

CRL-7250 [4] = assay: qHTS assay to identify novel small-molecules to repurpose for Merkel cell carcinoma treatment (AID 1296009); settings: MCC and control cell lines, CellTiter-Glo viability, 72 h; at 44.8 µM (top of the series) unless noted; note: nearly all actives have a fitted effect of over 60% in size
Outline: (§2)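 Cell viability measured by CellTiter-Glo following 72 hr compound treatment at 37 degree celsius, with NPC and MIPE libraries tested in 8- and 11-point concentration series.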

MCC-13 = assay: as above; settings: MCC and control cell lines, CellTiter-Glo viability, 72 h; series mostly up to 46 µM
Outline: as §2

MCC-26 = assay: as above; settings: MCC and control cell lines, CellTiter-Glo viability, 72 h; series mostly up to 46 µM
Outline: as §2

MKL-1 = assay: as above; settings: MCC and control cell lines, CellTiter-Glo viability, 72 h; series mostly up to 46 µM
Outline: as §2

MKL-2 = assay: as above; settings: MCC and control cell lines, CellTiter-Glo viability, 72 h; series mostly up to 46 µM
Outline: as §2

NIH3T3 [5] = assay: as above; settings: MCC and control cell lines, CellTiter-Glo viability, 72 h; at 44.8 µM (top of the series) unless noted
Outline: as §2

UISO = assay: as above; settings: MCC and control cell lines, CellTiter-Glo viability, 72 h; series mostly up to 46 µM
Outline: as §2

WaGa = assay: as above; settings: MCC and control cell lines, CellTiter-Glo viability, 72 h; series mostly up to 46 µM
Outline: as §2

C33A = assay: Primary qHTS to identify gynecologic anti-cancer compounds using libraries of approved drugs and bioactive compounds (AID 1345084); settings: Gynecologic cancer cell panel viability, ATPlite luminescence, 48 h; series mostly up to 57.5 µM; note: % is set by controls: 0 for no effect and ±100 for the full control effect; nearly all actives have a fitted effect of over 55% in size
Outline: (§3)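 Cell viability after 48 h drug treatment, ATPlite luminescence readout; five doses.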

CAOV3 = assay: as above; settings: Gynecologic cancer cell panel viability, ATPlite luminescence, 48 h; series mostly up to 57.5 µM
Outline: as §3

CASKI = assay: as above; settings: Gynecologic cancer cell panel viability, ATPlite luminescence, 48 h; series mostly up to 57.5 µM
Outline: as §3

TAB165 = assay: qHTS profiling for inhibitors of Plasmodium falciparum proliferation (AID 504749); note: nearly all actives have a fitted effect of over 60% in size; note: potency is the fitted concentration of half-maximal effect; settings: P. falciparum in erythrocytes, SYBR Green DNA, 72 h; series mostly up to 28.7 µM
Outline: (§4)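 In a 72 h erythrocytic culture (37 C, humidified, 5% CO2) at 2.5% hematocrit and 0.3% starting parasitemia, compounds were tested; SYBR Green I in detergent lysis buffer stained parasite DNA overnight.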

W2 = assay: as above; settings: P. falciparum in erythrocytes, SYBR Green DNA, 72 h; series mostly up to 28.7 µM
Outline: as §4

HEK293T = assay: qHTS assay to identify novel small-molecules to repurpose for Merkel cell carcinoma treatment (AID 1296009); settings: MCC and control cell lines, CellTiter-Glo viability, 72 h; note: nearly all actives have a fitted effect of over 60% in size
Outline: as §2

HACAT [6] = assay: as above; settings: MCC and control cell lines, CellTiter-Glo viability, 72 h
Outline: as §2

[7] = at 44.8 µM (top of the series) unless noted

CCc1cc2c(s1)-n1c(C)nnc1CN=C2c1ccccc1Cl
inactive: outcome (CRL-7250 [1]) | max response (HEK293) -15.5% | max response (HaCat [2]) -1.07% | max response (KB-3-1) -14.4% | outcome (NIH3T3 [3]) | outcome (CRL-7250 [4]) | outcome (MCC-13) | Potency (MCC-26) | Potency (MKL-1) | Potency (MKL-2) | outcome (NIH3T3 [5]) | Potency (UISO) | Potency (WaGa) | Potency (C33A) | outcome (CAOV3) | outcome (CASKI)

CCOC(=O)CC(SP(=S)(OC)OC)C(=O)OCC (stereo not given)
inactive: Potency (TAB165) | Potency (W2) | max response (CRL-7250 [1]) -3.52% | outcome (CRL-7250 [1]) | outcome (HEK293) | max response (HaCat [2]) -7.37% and 2.49% | max response (KB-3-1) -10.3% and -23.1% | max response (NIH3T3 [3]) -6.65% and 2.23% | outcome (CRL-7250 [4]) | outcome (HEK293T; at 44.8 µM (top of the series)) | outcome (HEK293T; at 92 µM (top of the series)) | outcome (MCC-13) | Potency (MCC-26) | Potency (MKL-1) | Potency (MKL-2) | Potency (UISO) | Potency (WaGa) | Potency (C33A) | outcome (CASKI)

CCCCCN(C)CCC(O)(P(=O)(O)O)P(=O)(O)O
inactive: max response (CRL-7250 [1]) -0.0055% | max response (HEK293) -18.4% | max response (HaCat [2]) -1.92% | max response (KB-3-1) 1.98% | outcome (KB-3-1) | outcome (NIH3T3 [3])

CCCCCCCCCC(=O)O[C@H]1CC[C@H]2[C@@H]3CCC4=CC(=O)CC[C@@H]4[C@H]3CC[C@]12C
inactive: Potency (TAB165) | outcome (CRL-7250 [1]) | max response (HEK293) -2.03% | max response (HaCat [2]) 4.55% | max response (KB-3-1) -10.4% | max response (NIH3T3 [3]) -3.4% | outcome (CRL-7250 [4]) | outcome (MCC-13) | Potency (MKL-1) | Potency (MKL-2) | Potency (UISO) | Potency (C33A) | outcome (CAOV3) | outcome (CASKI)

O=C1c2ccccc2C(=O)c2ccccc21
active: Potency (W2) 6.75 µM
inactive: max response (CRL-7250 [1]) -3.19% | outcome (HEK293) | outcome (HaCat [2]) | max response (KB-3-1) -11.4% | max response (NIH3T3 [3]) -2.39% | outcome (HACAT [6]; [7]) inactive [at 17.4 µM] | outcome (HEK293T; [7]) inactive [at 17.4 µM] | outcome (MCC-13) | Potency (MKL-1) | Potency (MKL-2) | Potency (UISO) | Potency (WaGa) | Potency (C33A) | outcome (CAOV3) | outcome (CASKI)

CN1CCC(O)(c2ccc(F)cc2)C(C(=O)c2ccc(F)cc2)C1 (stereo not given)
inactive: Potency (TAB165) | max response (CRL-7250 [1]) -1.09% | max response (HEK293) 3.5% | outcome (HaCat [2]) | max response (KB-3-1) 8.12% | max response (NIH3T3 [3]) 2.95% | outcome (HACAT [6]; [7]) | outcome (MCC-13) | Potency (MCC-26) | Potency (MKL-1) | Potency (UISO) | Potency (WaGa) | Potency (C33A) | outcome (CAOV3) | outcome (CASKI)

O=C(N/N=C/c1ccc([N+](=O)[O-])o1)c1cc([N+](=O)[O-])cc([N+](=O)[O-])c1O
inactive: max response (CRL-7250 [1]) -3.2% | max response (HEK293) 1.49% | outcome (HaCat [2]) | max response (KB-3-1) 15.7% | max response (NIH3T3 [3]) 1.92% | outcome (HACAT [6]; [7]) | outcome (MCC-13) | Potency (MCC-26) | Potency (MKL-1) | Potency (UISO) | Potency (C33A) | outcome (CAOV3) | outcome (CASKI)

C=CCN1C[C@H](C)N([C@H](c2ccc(C(=O)N(CC)CC)cc2)c2cccc(OC)c2)C[C@H]1C
active: Potency (W2) 15.1 µM
inactive: max response (CRL-7250 [1]) 0.0318% | outcome (CRL-7250 [1]) | max response (HEK293) -3.98% and -24.1% | outcome (HaCat [2]) | max response (KB-3-1) 2.69% | outcome (KB-3-1) | max response (NIH3T3 [3]) -0.106% and 4.66% | outcome (CRL-7250 [4]) | outcome (HACAT [6]; at 9.27 µM (top of the series)) | outcome (HACAT [6]; at 44.8 µM (top of the series)) | outcome (MCC-13) | Potency (MCC-26) | Potency (MKL-1) | Potency (MKL-2) | Potency (UISO) | Potency (WaGa) | Potency (C33A) | outcome (CAOV3) | outcome (CASKI)

Oc1ccc(Cl)cc1
inactive: Potency (TAB165) | Potency (W2) | max response (CRL-7250 [1]) -6.01% | outcome (HEK293) | outcome (HaCat [2]) | max response (KB-3-1) -9.29% | max response (NIH3T3 [3]) 0.545% | outcome (HACAT [6]; [7]) | outcome (HEK293T; [7]) | outcome (MCC-13) | Potency (MCC-26) | Potency (MKL-1) | Potency (MKL-2) | Potency (UISO) | Potency (WaGa) | Potency (C33A) | outcome (CAOV3) | outcome (CASKI)

COP(=S)(OC)Oc1ccc(S(=O)(=O)N(C)C)cc1
inactive: Potency (TAB165) | Potency (W2) | max response (CRL-7250 [1]) 4.64% | max response (HEK293) -6.52% | max response (HaCat [2]) -5.18% | max response (KB-3-1) -10.7% | max response (NIH3T3 [3]) -0.737% | outcome (MCC-13) | Potency (MCC-26) | Potency (MKL-1) | Potency (MKL-2) | Potency (UISO) | Potency (WaGa) | Potency (C33A) | outcome (CAOV3) | outcome (CASKI)

CCN[C@@H](C)Cc1cccc(C(F)(F)F)c1
inactive: max response (CRL-7250 [1]) -0.0811% | max response (HEK293) 3.69% | outcome (HaCat [2]) | max response (KB-3-1) -9.47% | max response (NIH3T3 [3]) 2.4% | outcome (HACAT [6]; [7]) | outcome (MCC-13) | Potency (MKL-1) | Potency (MKL-2) | Potency (UISO) | Potency (WaGa) | Potency (C33A) | outcome (CAOV3) | outcome (CASKI)

COc1ccc2c(c1OC)C(=O)O[C@H]2[C@@H]1c2cc3c(cc2CCN1C)OCO3
inactive: max response (CRL-7250 [1]) 0.738% | max response (HEK293) -2.03% | max response (HaCat [2]) -4.43% | max response (KB-3-1) 3.84% | outcome (MCC-13) | Potency (MKL-1) | Potency (MKL-2) | Potency (UISO) | Potency (WaGa) | Potency (C33A) | outcome (CAOV3) | outcome (CASKI)

NCCc1ccc(O)cc1
inactive: Potency (TAB165) | Potency (W2) | max response (CRL-7250 [1]) -9.28% | outcome (HEK293) | max response (HaCat [2]) 1.28% | max response (KB-3-1) -7.48% | outcome (NIH3T3 [3]) | outcome (HEK293T; [7]) | outcome (MCC-13) | Potency (MCC-26) | Potency (MKL-1) | outcome (NIH3T3 [5]) | Potency (UISO) | Potency (C33A) | outcome (CAOV3) | outcome (CASKI)
